Assays:
Assay in all cases: log2 ratio of Biotin-Ahx-Ub-VS probe labelling (fragment/DMSO); higher = less target engagement (more negative = stronger competition), active = hit call of the paper (q ≤ 0.05, log2 ratio ≤ -1)
Details in all cases: compound concentration: 200 uM; treatment time: 3 h
USP42 = biological target: T1, USP42 (UniProt Q9H9J4)
T1 sequence (whole entry): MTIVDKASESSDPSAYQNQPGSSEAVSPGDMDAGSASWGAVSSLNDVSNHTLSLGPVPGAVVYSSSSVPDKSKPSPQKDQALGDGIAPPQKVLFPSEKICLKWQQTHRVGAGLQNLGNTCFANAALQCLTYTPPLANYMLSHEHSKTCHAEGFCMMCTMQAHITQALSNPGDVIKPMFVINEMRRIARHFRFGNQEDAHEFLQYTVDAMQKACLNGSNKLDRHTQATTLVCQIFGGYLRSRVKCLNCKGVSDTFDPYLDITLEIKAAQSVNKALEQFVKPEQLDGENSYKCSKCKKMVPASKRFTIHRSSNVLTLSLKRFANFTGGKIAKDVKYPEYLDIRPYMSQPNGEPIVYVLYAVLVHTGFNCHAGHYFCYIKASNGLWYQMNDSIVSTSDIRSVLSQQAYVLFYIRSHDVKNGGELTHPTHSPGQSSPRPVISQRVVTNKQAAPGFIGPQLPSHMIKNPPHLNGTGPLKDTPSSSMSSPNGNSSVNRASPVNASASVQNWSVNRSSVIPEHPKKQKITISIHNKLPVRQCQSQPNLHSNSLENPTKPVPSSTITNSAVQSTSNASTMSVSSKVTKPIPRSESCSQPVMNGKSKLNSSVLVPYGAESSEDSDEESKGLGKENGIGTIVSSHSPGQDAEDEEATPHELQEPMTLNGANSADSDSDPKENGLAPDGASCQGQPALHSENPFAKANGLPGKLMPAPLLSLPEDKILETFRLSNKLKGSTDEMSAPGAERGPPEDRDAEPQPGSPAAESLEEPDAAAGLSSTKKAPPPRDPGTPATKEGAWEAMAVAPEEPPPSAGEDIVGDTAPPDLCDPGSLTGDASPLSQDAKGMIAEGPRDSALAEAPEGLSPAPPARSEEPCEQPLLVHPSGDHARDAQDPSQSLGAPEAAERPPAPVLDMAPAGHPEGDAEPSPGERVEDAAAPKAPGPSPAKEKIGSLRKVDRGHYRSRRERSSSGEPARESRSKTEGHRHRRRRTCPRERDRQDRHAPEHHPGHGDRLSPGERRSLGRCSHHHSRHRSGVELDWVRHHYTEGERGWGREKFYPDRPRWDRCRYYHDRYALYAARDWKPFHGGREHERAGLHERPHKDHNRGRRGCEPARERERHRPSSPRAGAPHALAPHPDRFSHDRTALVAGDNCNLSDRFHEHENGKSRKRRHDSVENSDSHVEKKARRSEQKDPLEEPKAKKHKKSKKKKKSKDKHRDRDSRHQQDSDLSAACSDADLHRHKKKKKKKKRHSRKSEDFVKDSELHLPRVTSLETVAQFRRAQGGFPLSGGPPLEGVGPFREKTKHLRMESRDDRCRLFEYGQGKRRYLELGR
In short: (§1)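 HEK293T lysate (495 µg per sample, in Tris/CHAPS/IGEPAL buffer with protease inhibitors) was exposed in triplicate for 3 h to fragment at 200 µM or to vehicle, then to Biotin-Ahx-Ub-VS at 0.5 µM final for 1 h. Labelled DUBs were enriched on NeutrAvidin, digested with LysC and trypsin, and analysed by diaPASEF LC-MS/MS. Spectronaut label-free quantities were normalised to the global median, and values are average log2 ratios of fragment over vehicle from an unpaired t-test. Only proteins with ≥2 unique peptides were used.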

USP46 = USP46 (UniProt P62068)
Sequence of USP46 (P62068 whole entry): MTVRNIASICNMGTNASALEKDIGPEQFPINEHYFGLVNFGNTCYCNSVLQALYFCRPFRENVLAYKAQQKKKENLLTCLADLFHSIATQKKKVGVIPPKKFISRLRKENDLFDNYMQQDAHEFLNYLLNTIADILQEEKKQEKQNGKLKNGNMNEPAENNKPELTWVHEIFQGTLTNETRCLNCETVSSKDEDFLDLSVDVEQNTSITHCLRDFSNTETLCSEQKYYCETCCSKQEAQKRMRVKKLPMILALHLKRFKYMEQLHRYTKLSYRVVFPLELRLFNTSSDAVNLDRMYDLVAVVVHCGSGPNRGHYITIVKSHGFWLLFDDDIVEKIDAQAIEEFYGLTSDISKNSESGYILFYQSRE
In short: as §1

USP47 = biological target: T2, USP47 (UniProt Q96K76)
T2 sequence (whole entry): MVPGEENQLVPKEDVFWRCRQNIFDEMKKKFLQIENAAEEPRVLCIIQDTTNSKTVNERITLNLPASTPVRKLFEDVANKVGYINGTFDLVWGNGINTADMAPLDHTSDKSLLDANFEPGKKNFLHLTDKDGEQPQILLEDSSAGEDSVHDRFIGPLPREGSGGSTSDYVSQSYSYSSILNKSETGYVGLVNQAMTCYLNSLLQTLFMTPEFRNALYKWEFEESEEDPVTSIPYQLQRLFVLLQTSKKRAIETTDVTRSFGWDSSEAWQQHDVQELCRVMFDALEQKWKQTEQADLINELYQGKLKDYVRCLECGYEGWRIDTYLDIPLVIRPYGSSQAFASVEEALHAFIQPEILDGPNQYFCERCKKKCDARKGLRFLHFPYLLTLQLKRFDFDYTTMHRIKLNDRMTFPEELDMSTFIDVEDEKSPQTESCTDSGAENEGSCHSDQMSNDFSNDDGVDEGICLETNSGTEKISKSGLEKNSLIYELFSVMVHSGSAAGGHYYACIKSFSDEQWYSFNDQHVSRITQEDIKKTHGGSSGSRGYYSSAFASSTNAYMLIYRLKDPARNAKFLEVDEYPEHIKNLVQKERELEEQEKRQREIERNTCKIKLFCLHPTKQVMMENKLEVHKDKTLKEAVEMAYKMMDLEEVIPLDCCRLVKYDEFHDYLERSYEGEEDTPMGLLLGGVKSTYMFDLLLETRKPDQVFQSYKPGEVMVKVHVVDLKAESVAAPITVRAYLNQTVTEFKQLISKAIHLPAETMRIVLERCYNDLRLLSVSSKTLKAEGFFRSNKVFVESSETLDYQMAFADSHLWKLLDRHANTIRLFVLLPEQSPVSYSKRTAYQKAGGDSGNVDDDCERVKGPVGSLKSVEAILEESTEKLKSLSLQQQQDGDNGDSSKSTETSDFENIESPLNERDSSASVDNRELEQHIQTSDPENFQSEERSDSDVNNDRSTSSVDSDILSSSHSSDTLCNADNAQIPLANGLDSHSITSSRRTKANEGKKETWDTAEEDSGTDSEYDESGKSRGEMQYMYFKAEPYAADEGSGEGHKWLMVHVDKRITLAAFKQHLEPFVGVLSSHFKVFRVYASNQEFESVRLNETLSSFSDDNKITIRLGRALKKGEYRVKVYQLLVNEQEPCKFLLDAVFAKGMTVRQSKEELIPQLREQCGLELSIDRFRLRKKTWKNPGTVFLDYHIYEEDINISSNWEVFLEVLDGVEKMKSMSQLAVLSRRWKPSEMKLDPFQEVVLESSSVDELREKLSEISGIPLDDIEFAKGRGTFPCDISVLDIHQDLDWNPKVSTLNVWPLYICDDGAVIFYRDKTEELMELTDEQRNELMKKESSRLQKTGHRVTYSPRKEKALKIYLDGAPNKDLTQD
In short: as §1

USP48 = biological target: T3, USP48 (UniProt Q86UV5)
T3 sequence (whole entry): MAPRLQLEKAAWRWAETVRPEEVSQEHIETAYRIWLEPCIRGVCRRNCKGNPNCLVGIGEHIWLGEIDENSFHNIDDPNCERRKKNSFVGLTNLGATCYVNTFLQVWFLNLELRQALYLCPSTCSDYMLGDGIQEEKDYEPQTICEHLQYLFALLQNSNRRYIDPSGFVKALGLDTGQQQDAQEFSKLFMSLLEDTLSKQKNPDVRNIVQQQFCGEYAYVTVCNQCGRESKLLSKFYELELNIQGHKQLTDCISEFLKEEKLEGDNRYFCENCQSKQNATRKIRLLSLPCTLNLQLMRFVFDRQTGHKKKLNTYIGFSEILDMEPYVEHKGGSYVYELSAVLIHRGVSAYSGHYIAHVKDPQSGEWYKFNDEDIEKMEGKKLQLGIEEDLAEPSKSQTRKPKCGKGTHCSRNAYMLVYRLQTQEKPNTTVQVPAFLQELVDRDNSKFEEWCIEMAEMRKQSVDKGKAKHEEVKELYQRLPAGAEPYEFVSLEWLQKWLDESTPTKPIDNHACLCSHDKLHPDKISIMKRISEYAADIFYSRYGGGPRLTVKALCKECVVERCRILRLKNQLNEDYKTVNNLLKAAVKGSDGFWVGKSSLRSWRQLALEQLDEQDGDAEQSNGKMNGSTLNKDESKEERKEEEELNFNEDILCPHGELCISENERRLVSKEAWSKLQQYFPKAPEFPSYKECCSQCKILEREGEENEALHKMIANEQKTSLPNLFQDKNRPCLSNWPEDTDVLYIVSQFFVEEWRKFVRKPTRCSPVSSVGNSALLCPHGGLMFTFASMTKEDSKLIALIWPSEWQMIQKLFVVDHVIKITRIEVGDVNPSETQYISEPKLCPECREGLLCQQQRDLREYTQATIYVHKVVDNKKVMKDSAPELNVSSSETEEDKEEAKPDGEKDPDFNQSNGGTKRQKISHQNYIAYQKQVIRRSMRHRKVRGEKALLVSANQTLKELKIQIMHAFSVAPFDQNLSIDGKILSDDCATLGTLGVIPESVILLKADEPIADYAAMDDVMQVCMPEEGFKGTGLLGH
In short: as §1

USP5 = biological target: T4, USP5 (UniProt P45974)
T4 sequence (whole entry): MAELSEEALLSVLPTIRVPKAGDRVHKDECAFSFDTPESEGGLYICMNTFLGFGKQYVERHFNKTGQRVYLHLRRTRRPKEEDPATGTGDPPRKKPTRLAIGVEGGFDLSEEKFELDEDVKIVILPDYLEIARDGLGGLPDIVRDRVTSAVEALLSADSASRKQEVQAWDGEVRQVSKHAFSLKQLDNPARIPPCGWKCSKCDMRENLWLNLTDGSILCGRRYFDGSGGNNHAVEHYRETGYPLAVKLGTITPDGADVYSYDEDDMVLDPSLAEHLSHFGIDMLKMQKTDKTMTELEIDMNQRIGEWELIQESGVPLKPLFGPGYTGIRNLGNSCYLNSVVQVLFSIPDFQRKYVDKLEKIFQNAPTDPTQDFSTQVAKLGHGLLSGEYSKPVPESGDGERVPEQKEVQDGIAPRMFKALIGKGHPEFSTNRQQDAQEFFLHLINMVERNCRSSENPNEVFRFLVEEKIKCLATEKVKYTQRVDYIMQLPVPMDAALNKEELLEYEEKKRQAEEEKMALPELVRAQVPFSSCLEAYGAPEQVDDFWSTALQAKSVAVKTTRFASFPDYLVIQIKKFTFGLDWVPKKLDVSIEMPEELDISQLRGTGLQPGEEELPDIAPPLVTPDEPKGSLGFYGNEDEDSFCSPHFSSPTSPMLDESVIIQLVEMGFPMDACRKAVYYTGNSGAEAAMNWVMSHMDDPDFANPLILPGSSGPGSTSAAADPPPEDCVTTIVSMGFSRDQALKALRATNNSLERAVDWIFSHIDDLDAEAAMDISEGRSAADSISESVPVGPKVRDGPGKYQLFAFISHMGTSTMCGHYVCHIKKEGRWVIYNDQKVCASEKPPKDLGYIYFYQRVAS
In short: as §1

USP54 = USP54 (UniProt Q70EL1)
Sequence of USP54 (Q70EL1 whole entry): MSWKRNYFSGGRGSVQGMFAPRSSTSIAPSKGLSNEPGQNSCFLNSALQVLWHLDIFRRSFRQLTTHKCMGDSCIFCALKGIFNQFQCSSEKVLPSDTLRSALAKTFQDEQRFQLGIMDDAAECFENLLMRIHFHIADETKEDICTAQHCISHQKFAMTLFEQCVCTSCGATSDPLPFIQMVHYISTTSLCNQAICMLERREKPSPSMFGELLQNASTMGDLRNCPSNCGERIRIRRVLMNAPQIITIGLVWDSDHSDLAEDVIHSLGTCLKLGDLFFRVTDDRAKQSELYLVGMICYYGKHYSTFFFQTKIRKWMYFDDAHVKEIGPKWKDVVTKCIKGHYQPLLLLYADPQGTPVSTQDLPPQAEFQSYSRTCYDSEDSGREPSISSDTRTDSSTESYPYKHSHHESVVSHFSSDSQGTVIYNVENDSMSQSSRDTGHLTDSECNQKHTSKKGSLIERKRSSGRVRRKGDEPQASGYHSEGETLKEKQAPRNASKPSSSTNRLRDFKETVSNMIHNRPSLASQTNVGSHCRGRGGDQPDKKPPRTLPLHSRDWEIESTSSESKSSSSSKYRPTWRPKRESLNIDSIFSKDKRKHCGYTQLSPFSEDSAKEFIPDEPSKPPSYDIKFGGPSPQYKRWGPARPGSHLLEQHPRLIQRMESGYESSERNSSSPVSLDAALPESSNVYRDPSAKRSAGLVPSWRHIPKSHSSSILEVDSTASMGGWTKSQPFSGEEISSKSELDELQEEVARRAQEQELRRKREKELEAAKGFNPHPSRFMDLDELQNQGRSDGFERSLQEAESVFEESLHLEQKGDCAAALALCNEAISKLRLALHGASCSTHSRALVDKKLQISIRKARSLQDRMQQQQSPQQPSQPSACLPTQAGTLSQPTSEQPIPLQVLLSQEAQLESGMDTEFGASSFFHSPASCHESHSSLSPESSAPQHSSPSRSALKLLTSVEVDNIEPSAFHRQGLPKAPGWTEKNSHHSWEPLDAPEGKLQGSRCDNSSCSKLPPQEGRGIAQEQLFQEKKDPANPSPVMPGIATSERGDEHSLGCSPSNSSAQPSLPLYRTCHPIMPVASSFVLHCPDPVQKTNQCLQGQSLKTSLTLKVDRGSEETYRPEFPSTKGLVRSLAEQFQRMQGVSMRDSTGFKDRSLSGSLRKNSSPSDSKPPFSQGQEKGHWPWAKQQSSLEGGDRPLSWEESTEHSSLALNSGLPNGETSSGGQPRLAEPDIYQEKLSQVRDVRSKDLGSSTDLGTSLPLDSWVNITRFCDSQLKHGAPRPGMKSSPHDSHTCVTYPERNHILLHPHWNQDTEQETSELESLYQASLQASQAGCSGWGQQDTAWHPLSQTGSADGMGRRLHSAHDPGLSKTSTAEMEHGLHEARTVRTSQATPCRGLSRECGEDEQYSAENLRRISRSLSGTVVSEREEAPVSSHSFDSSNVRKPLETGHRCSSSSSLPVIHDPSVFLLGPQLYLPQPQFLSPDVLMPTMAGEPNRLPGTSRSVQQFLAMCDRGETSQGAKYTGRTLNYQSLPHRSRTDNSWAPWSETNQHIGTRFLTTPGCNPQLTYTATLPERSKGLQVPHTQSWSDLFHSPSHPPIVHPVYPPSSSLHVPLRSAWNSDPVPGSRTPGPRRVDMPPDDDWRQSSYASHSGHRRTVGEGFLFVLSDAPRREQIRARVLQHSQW
In short: as §1

USP7 = USP7 (UniProt Q93009)
Sequence of USP7 (Q93009 whole entry, looked up): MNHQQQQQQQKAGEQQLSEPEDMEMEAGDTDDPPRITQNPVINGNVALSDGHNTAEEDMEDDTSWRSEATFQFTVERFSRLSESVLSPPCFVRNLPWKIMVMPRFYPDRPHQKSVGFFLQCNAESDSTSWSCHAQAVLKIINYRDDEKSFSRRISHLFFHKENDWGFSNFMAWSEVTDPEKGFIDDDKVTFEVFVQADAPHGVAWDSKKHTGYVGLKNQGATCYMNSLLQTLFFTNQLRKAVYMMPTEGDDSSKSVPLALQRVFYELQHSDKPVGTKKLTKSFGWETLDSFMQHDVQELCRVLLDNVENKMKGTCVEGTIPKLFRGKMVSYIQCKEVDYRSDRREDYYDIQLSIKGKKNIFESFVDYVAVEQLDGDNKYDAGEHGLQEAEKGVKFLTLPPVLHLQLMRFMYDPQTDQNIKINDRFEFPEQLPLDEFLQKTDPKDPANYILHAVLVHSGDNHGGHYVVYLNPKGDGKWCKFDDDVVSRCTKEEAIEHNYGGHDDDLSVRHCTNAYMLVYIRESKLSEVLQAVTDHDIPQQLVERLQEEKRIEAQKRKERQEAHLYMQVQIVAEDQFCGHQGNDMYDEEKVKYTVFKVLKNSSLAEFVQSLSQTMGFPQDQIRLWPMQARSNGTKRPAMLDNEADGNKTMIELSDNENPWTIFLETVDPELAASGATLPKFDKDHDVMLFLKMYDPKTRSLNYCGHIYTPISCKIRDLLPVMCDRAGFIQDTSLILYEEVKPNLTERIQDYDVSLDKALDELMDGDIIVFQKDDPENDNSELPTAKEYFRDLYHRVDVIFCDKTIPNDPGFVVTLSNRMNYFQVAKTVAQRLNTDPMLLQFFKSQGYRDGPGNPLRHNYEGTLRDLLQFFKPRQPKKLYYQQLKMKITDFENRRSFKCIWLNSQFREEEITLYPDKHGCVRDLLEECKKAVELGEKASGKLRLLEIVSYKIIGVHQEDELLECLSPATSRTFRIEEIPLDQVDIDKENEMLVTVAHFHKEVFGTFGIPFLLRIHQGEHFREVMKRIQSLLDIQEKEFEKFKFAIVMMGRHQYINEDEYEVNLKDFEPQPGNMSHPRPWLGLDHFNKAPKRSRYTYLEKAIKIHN
In short: as §1

USP8 = biological target: T5, USP8 (UniProt P40818)
T5 sequence (whole entry): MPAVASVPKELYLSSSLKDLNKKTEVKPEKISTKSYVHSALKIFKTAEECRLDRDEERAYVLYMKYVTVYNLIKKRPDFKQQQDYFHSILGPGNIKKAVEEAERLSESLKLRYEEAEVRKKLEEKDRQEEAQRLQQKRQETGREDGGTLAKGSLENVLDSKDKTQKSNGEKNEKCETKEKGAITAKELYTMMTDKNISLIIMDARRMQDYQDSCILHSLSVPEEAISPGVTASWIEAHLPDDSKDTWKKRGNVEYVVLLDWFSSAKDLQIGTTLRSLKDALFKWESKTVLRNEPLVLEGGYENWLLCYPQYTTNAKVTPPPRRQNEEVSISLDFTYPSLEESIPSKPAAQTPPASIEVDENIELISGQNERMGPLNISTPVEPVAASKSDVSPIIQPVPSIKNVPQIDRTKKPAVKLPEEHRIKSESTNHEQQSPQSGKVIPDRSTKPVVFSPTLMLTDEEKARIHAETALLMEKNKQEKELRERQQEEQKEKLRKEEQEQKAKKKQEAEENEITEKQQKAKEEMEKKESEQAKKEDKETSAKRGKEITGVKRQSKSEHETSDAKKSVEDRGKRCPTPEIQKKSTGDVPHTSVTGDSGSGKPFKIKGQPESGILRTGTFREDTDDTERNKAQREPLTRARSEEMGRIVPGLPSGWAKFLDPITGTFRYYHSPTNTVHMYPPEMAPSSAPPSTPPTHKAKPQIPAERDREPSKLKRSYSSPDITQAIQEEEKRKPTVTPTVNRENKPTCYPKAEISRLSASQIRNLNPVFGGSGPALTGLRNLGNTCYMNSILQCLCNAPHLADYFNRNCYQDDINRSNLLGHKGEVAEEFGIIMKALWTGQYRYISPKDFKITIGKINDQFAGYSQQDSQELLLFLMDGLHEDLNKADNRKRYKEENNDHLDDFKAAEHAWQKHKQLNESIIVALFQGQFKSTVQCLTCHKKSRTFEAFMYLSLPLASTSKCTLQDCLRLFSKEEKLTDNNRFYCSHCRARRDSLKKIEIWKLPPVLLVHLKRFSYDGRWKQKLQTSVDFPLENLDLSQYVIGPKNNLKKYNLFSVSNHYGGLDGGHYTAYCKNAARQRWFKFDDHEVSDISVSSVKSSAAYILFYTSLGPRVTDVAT
In short: as §1

USP9X = USP9X (UniProt Q93008)
In short: as §1

UniProt O00487 = biological target: UniProt O00487
Sequence of UniProt O00487 (O00487 whole entry): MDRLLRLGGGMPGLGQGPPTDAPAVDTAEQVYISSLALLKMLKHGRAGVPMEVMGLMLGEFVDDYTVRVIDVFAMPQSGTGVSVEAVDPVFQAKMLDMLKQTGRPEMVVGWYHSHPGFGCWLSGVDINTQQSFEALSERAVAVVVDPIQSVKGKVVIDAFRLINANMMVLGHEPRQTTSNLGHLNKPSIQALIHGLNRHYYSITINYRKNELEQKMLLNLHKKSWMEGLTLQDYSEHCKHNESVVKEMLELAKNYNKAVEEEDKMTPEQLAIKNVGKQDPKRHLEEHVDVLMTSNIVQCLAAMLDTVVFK
In short: as §1

Measured: log2 ratio of Biotin-Ahx-Ub-VS probe labelling

Cc1conc1C1CN(C(=O)CCl)C1
active: USP7 -1.04
inactive: USP42 0.317 | USP46 -0.643 | USP47 -0.971 | USP48 -0.753 | USP5 -0.555 | USP54 1.02 | USP8 -0.915 | USP9X -0.803 | UniProt O00487 -0.115

Source: the supplement of paper PMC11732987, “Enantioselective OTUD7B fragment discovery through chemoproteomics screening and high-throughput optimisation” (Communications Chemistry, 2025)
